The panel holds about 83,000 compounds, 20% with a hit somewhere; the sample as a whole holds those more often.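 Activity criterion: percent growth below 10, measured after cells in 96-well plates were exposed to a single compound concentration for 48 hours.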 Unmarked numbers belong to inactive results. Activity calls are given as the source filed them.

Among the test systems are NCI-H23 lung; NCI-H226 lung; NCI-H322M lung; HOP-62 NSCLC; NCI-H460 lung; HOP-92 NSCLC; NCI-H522 lung; A549/ATCC NSCLC; 786-0 renal; COLO 205 colon.
What all share (experiment): NCI-60 one-dose screen, 48 h (100 = growth as untreated, 0 = no growth, -100 = all killed)
Details in all cases: 10 µM unless noted

Regarding `O=C(O)C(O)C(O)C(=O)O.[NH-]C1CCCCC1[NH-].[Pt+2]` (stereo not given), the growth with NCI-H23 lung was 107%; in the assay with NCI-H226 lung it was 102%; in the assay with NCI-H322M lung, 117%; in the assay on HOP-62 NSCLC, 98.8%; with NCI-H460 lung, 103%; in the assay with HOP-92 NSCLC, 100%. For the same compound, the growth is 93.5% with NCI-H522 lung, 111% in the assay with A549/ATCC NSCLC, 99.9% with 786-0 renal and 106% with COLO 205 colon.

Take `COc1ccc(-n2cc(-c3ccccc3)c3c(SCC(=O)N/N=C/c4ccc([N+](=O)[O-])cc4)ncnc32)cc1`: the growth in the assay on NCI-H23 lung is 88.9%; in the assay on NCI-H226 lung, 84.2%; in the assay on NCI-H322M lung it was 106%; in the assay with HOP-62 NSCLC it was 100%; with NCI-H460 lung it was 113%; with HOP-92 NSCLC, 98.3%. Also, the growth with NCI-H522 lung is 91.5%; with A549/ATCC NSCLC it was 105%; in the assay on 786-0 renal it was 95.3%; in the assay with COLO 205 colon it was 109%.

As for `COc1ccccc1N1CCN(CCn2c(=O)c3c(c4ccccc4n3C)n(C)c2=O)CC1`, the growth is 103% in the assay on NCI-H23 lung; 82.9% in the assay with NCI-H226 lung; 101% in the assay on NCI-H322M lung; 107% with HOP-62 NSCLC; 96.7% in the assay with NCI-H460 lung; 92.1% with HOP-92 NSCLC. For the same compound, the growth is 45.2% with NCI-H522 lung, 71.5% in the assay on A549/ATCC NSCLC, 111% with 786-0 renal and 100% with COLO 205 colon.

`COc1cc(C2C(C(=O)c3cccs3)=C(O)C(=O)N2CCN2CCOCC2)cc(OC)c1OC` (stereo not given): the growth with NCI-H23 lung is 103%; with NCI-H226 lung, 103%; in the assay with NCI-H322M lung, 102%; in the assay with HOP-62 NSCLC, 107%; in the assay with NCI-H460 lung, 101%; in the assay on HOP-92 NSCLC, 99.8%. In addition, the growth was 92.2% in the assay on NCI-H522 lung, 104% in the assay with A549/ATCC NSCLC, 103% in the assay on 786-0 renal and 111% in the assay with COLO 205 colon.

For `C[C@@H]1CC[C@@H]2[C@@H]1[C@H](OC(=O)/C=C/c1ccccc1)[C@]1(c3ccccc3)C[C@@H](OC(=O)CO)[C@@]2(C)O1`, the growth is 102% with NCI-H23 lung; 88.8% with NCI-H226 lung; 88% in the assay on NCI-H322M lung; 101% in the assay with HOP-62 NSCLC; 92% in the assay with NCI-H460 lung; 78.8% in the assay on HOP-92 NSCLC. In addition, the growth in the assay on NCI-H522 lung was 88.5%; in the assay on A549/ATCC NSCLC, 80.2%; with 786-0 renal, 98%; with COLO 205 colon, 107%.

For the compound `Brc1cccc(-c2nc(-c3ccc4c(c3)OCCO4)co2)c1`, the growth is 71.3% [25 µM] in the assay with NCI-H23 lung; 78.2% [25 µM] in the assay on NCI-H226 lung; 90.7% [25 µM] with NCI-H322M lung; 57.9% [25 µM] in the assay on HOP-62 NSCLC; 25.2% [25 µM] in the assay with NCI-H460 lung; 80.4% [25 µM] with HOP-92 NSCLC. For the same compound, the growth in the assay with NCI-H522 lung is 24.5% [25 µM]; in the assay with A549/ATCC NSCLC, 56.3% [25 µM]; in the assay on 786-0 renal, 78% [25 µM]; with COLO 205 colon it was 50.5% [25 µM].

As to `CSc1nc(NCCCNc2ccnc3cc(Cl)ccc23)cc(-c2ccccc2)n1`, the growth with NCI-H23 lung was 67.6%; with NCI-H226 lung, 84.4%; with NCI-H322M lung it was 85.5%; in the assay on HOP-62 NSCLC, 81.3%; in the assay with NCI-H460 lung it was 70%; with HOP-92 NSCLC, 33.5%. Moreover, the growth is 73.5% with NCI-H522 lung, 74.3% with A549/ATCC NSCLC, 72.9% in the assay with 786-0 renal and -76% (active) in the assay on COLO 205 colon.

For `CCCNc1nc(SC)nc(-c2cccc(N)c2)c1C#N`, the growth in the assay with NCI-H23 lung was 93.2%; in the assay with NCI-H226 lung, 93.9%; in the assay on NCI-H322M lung it was 95.8%; in the assay on HOP-62 NSCLC it was 78.8%; in the assay with NCI-H460 lung it was 101%; in the assay on HOP-92 NSCLC, 80.5%. The growth in the assay on NCI-H522 lung is 92.9%; with A549/ATCC NSCLC, 104%; in the assay on 786-0 renal, 102%; in the assay with COLO 205 colon, 119%.

For `C(=N\Nc1nnn(Cc2ccccc2)n1)/c1ccccc1`, the growth in the assay with NCI-H23 lung is 53.1%; in the assay on NCI-H226 lung it was 85%; in the assay on NCI-H322M lung, 86%; in the assay with HOP-62 NSCLC, 67.3%; in the assay on NCI-H460 lung, 17.4%; in the assay on HOP-92 NSCLC, 87.2%. The growth was 29.2% in the assay with NCI-H522 lung, 33.6% in the assay on A549/ATCC NSCLC, 63.6% with 786-0 renal and 36.9% in the assay on COLO 205 colon.

As for `Nc1nc(-c2ccc(F)cc2)cc(-c2cnn(-c3ccccc3)n2)n1`, the growth was 99.1% in the assay on NCI-H23 lung; 105% in the assay on NCI-H226 lung; 93.9% in the assay on NCI-H322M lung; 101% in the assay on HOP-62 NSCLC; 103% with NCI-H460 lung; 94.1% in the assay on HOP-92 NSCLC. For the same compound, the growth is 82.2% in the assay on NCI-H522 lung, 95.3% with A549/ATCC NSCLC, 107% in the assay with 786-0 renal and 105% with COLO 205 colon.

In the case of `CC(=O)C1=C(O)C=C2Oc3c(C(=O)/C=C/c4cc(Cl)cc(Cl)c4)c(O)c(C)c(O)c3[C@]2(C)C1=O`, the growth in the assay on NCI-H23 lung was -42% (active); in the assay with NCI-H226 lung, -41.1% (active); in the assay with NCI-H322M lung, -28.9% (active); in the assay with HOP-62 NSCLC, -42.5% (active); in the assay with NCI-H460 lung it was -5.02% (active); in the assay with HOP-92 NSCLC, -22% (active). For the same compound, the growth was -52.2% (active) in the assay on NCI-H522 lung, -27.1% (active) in the assay with A549/ATCC NSCLC, -34.9% (active) in the assay with 786-0 renal and -70.3% (active) in the assay with COLO 205 colon.

Take `CCC(c1ccccc1)C(CC)c1ccc(O)c(O)c1` (stereo not given): the growth with NCI-H23 lung was 89.5%; in the assay on NCI-H226 lung, 97.4%; in the assay on NCI-H322M lung, 96.1%; in the assay with HOP-62 NSCLC, 124%; in the assay with NCI-H460 lung, 107%; in the assay with HOP-92 NSCLC, 83.6%. Further, the growth in the assay on NCI-H522 lung was 85.2%; in the assay on A549/ATCC NSCLC, 98.6%; with 786-0 renal it was 98.9%; in the assay with COLO 205 colon, 125%.

`Cc1sc2nc3[nH]/c(=C\c4ccc(Cl)cc4)c(=O)n3c(=O)c2c1C`: the growth in the assay with NCI-H23 lung is 103%; with NCI-H226 lung, 100%; in the assay with NCI-H322M lung it was 103%; in the assay with HOP-62 NSCLC, 110%; with NCI-H460 lung, 104%; in the assay with HOP-92 NSCLC, 92.7%. Further, the growth in the assay on NCI-H522 lung was 88.1%; in the assay on A549/ATCC NSCLC, 94.1%; in the assay on 786-0 renal, 95.1%; with COLO 205 colon, 112%.

Source of the values: PubChem BioAssay (NCI).
